# 12-hLO inh: inhibitors of human 12-lipoxygenase (ALOX12); Potency, µM (highest dose often 57.1 µM), usual class: inhibitors; 150,000 compounds, 0.12% hits; purified 12-hLO, xylenol orange hydroperoxide absorbance; AID 1452; active = well fitted inhibition curve with a large enough effect; inconclusive = small, poorly fitted or top-dose-only effect; note: nearly all actives have a fitted effect of over 55% in size
# Target sequence (P18054 whole entry, looked up): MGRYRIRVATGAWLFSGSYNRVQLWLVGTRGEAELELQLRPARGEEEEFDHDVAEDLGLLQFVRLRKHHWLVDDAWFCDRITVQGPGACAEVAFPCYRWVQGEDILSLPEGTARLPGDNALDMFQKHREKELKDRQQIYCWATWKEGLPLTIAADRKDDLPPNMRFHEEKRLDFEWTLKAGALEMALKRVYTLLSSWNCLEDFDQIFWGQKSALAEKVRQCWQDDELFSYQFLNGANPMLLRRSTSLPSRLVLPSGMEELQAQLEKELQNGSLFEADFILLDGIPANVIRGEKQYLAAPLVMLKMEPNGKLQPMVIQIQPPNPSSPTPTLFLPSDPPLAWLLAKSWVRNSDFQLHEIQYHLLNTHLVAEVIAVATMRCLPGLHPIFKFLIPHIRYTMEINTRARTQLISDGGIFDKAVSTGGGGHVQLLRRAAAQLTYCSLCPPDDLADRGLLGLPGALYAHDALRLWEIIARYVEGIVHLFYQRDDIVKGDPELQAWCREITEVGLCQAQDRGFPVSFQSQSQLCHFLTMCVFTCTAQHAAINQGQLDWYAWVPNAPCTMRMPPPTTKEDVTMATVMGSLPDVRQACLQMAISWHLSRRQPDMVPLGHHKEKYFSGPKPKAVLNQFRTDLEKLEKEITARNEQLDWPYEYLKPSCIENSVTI
#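 Purified human 12hLO (150 nM final) was preincubated with compounds for 15 min at room temperature in 25 mM Hepes pH 7.0, 0.01% Triton X-100, then reacted with 40 uM arachidonic acid for 30 min. Hydroperoxide was detected with ferrous iron/xylenol orange.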
# LMNA splice mod: modulators of lamin A splicing; AID 1487; HeLa LMNA splicing GFP/RFP minigene ratio, 48 h; 200,000 compounds, 0.01% hits; Potency, µM (doses to about 46.1 µM), hits mostly inhibitors; active = well fitted inhibition curve with a large enough effect in the signal ratio, with a control signal flat, not every such curve was filed as active; inconclusive = small, poorly fitted or top-dose-only effect, or effect the other way, or a change in a side signal; the % refers to the signal ratio
#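 S3 HeLa cells stably expressing lamin A-EGFP splicing minigene plus DsRed2, 600 cells/well, 48 h compound exposure at 37C. Laser-scanning cytometry; analysed as GFP (500-530 nm)/RFP (575-640 nm) total intensity ratio; 0.5% DMSO vehicle.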
# ALDH1A1 block: inhibitors of human aldehyde dehydrogenase 1A1; P00352; Purified ALDH1A1, NADH fluorescence, propionaldehyde substrate; Potency, µM (titrated, usually from 75.3 µM), usual class: inhibitors; 220,000 compounds, 7.3% hits; AID 1030
# PNC assembly inh: inhibitors of perinucleolar compartment assembly | activity change (PNC), negative = inhibition, % at 10 µM | AID 2417 | PC3M PTB-GFP, PNC prevalence imaging, 16 h; hits give low values | 140,000 compounds, 3.1% hits;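 active = readout at or below -70, meaning at least 70% loss of cells showing the perinucleolar compartment, a nuclear body marking cancer cells; inconclusive = readout between -30 and a set limit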
#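 PC3M cells stably expressing PTB-GFP, 750–1000 cells/well, treated 16 h at 37 °C with compound (23 nl of library stock), in duplicate. After paraformaldehyde fixation and Hoechst stain, imaged at 20x; PNC prevalence scored by image analysis.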
# HPGD block: HPGD (human) dehydrogenase inhibition. 150,000 compounds, 4.3% hits. P15428. purified HPGD, NADH fluorescence kinetic, PGE2 substrate. Potency, µM, hits mostly inhibitors
#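 20 nM HPGD preincubated 15 min at room temperature with compound in 50 mM Tris-HCl pH 8, 0.01% Tween 20. Started with 1 mM NAD+ and 30 uM prostaglandin E2; NADH fluorescence (360/450 nm) read 5 times over 30-s intervals, last minus first.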
# Numbers stand for hits; i = inactive; ? = inconclusive; nt = no result shown; ! = not active in a repeat; [ ] = remark or other dose. Most compounds without a hit are left out; they make up all but 10% or so of the library. Unless noted, calls come from the whole dose curve; as a rule, active = well fitted inhibition curve with a large enough effect (not every such curve was filed as active); inconclusive = small, poorly fitted or top-dose-only effect, or another doubt; inactive = no such curve, though single readings can be large or run the other way.
SMILES,12-hLO inh,LMNA splice mod,ALDH1A1 block,PNC assembly inh,HPGD block
COc1ccc(C2(CNC(=O)/C=C\c3ccco3)CCCC2)cc1OC,i,i,3.5µM,?,?
C=CCN(c1ccc(C(=O)NC(C)C)cc1)S(C)(=O)=O,i,i,i,?,i
Cc1cc2ccccc2n1CCNC(=O)c1ccccc1,i,i,?,i,i
C#CCN1C(=O)S/C(=C/c2cc(C)n(CC)c2C)C1=O,i,i,7.51µM,i,nt
CC(C)Cc1nc(SCc2cccnc2)c2c(=O)n(C)c(=O)n(C)c2n1,nt,nt,7.08µM,nt,nt
COCCn1c(SCC(=O)N2CCCCC2)nc2cccnc21,i,i,i,-82.9,i
CC1CC1c1ccc(/C=C(\C#N)C(=O)Nc2ccc(Cl)cc2)o1 (configuration not stated),i,?,?,-125,i
Cc1cccc(NC(=O)CSc2nc(=O)n(CCN3CCOCC3)c3c2CCC3)c1,nt,i,nt,nt,nt
COC(=O)c1ccc(NC(=S)N2CCN(Cc3ccc(Cl)cc3)CC2)cc1,i,i,i,i,40µM
O=C(O)[C@H]1[C@H]2C[C@H]3c4[nH]c5ccccc5c4CCN3C[C@@H]2CC[C@@H]1O,i,nt,i,nt,i
CC[n+]1c(C)sc2c(C)cc(C)cc21,i,i,i,-99,i
COc1ccc(C)cc1C(=O)CCC(=O)NC1CCCCC1,nt,i[9.22 µM],i,nt,nt
Cc1ccc(NC(=O)CSC(N)=O)cc1Cl,i,?,3.55µM,i,i
COC(=O)c1ccc2c(=O)[nH]c(CN3c4ccccc4CC3C)nc2c1 (configuration not stated),i,i,11µM,i,i
COc1ccc(CC(=O)N2CCCC(C)C2)cc1 (configuration not stated),i,i,i,i,28.2µM
CC(=O)N1CCOc2cc(S(=O)(=O)NCc3ccccc3Cl)c(Cl)cc21,nt,i,nt,nt,nt
O=C(c1csnn1)N1CCC2(CC1)CCN(c1cccc(-c3ccccc3)c1)CC2,i,nt,i,nt,i
O=C(c1ccc(-n2cccc2)cc1)N1CCCCC1,nt,i,32µM,nt,nt
O=C(Cn1cnc2c(nc3n2CCCCC3)c1=O)Nc1ccc(F)cc1,nt,i,nt,nt,nt
COc1ccc(C(C)=O)cc1COC(=O)c1cnc(Cl)c(Cl)c1,nt,i,1.4µM,nt,nt
CCc1cc(=O)[nH]c(SCc2nc(-c3ccccc3)no2)n1,nt,i,nt,nt,nt
COc1ccc(C2C(=O)N(C3CCC(C)CC3)CC(=O)N2CCc2ccccc2)cc1OC (configuration not stated),nt,i,nt,nt,nt
N#Cc1c(NC(=S)NC(=O)c2ccccc2)sc2c1CCC2,i,i,14.1µM,i,i
O=C(Nc1c(C(=O)N2CCN(c3ccc(F)cc3)CC2)oc2ccccc12)c1c(F)cccc1F,nt,i,nt,nt,nt
Cc1cccc2sc(NNC(=O)c3cc(=O)c4ccccc4o3)nc12,nt,nt,i,nt,nt
SMILES,12-hLO inh,LMNA splice mod,ALDH1A1 block,PNC assembly inh,HPGD block
O=c1c(-c2ccc(F)cc2)nc2cnc(Oc3ccccc3)nc2n1C[C@H]1CCCO1,i,nt,?,nt,?
Cn1cccc1C(=O)N1CCC[C@@]2(CCN(c3cccc(-c4ccccc4)c3)C2)C1,i,nt,i,nt,?
CCN1CCc2c(sc(NC(=O)c3ccc(S(=O)(=O)N4CCOCC4)cc3)c2C(N)=O)C1,i,i,40µM,i,i
O=C(Cc1ccccc1)N1CCN(S(=O)(=O)c2cccc([N+](=O)[O-])c2)CC1,nt,i,?,nt,nt
COc1ccc(CCNC(=O)C2CCN(S(=O)(=O)c3ccc(OC)c(OC)c3)CC2)cc1,i,i,i,i,i
FC(F)(F)c1ccccc1-c1nc(NC2CCNCC2)c2ccccc2n1,nt,i,i,nt,nt
O=C(NC1CCCCC1)C1CCN(c2cnccn2)CC1,i,i,i,-94.5,i
CCOC(=O)C1C(=O)C=C(c2cccc(NS(C)(=O)=O)c2)CC1c1ccco1 (configuration not stated),i,?,20µM,i,i
CCc1ccc[n+](-c2[nH]c(=O)sc2/C=N/NC([S-])=Nc2ccccc2)c1,i,i,14µM,i,nt
COc1cc(S(=O)(=O)N2CCC(c3nc4ccccc4s3)CC2)ccc1S(=O)(=O)NC1CCCC1,i,?,i,-100,i
CC(C)(C)OC(=O)N1CCC(c2c(C(=O)Nc3ccc4c(c3)OCCO4)cnn2-c2ccccc2)CC1,nt,i,nt,nt,nt
O=C(C1=C(O)C(=O)N(c2nccs2)C1c1ccccc1)c1cc2ccccc2o1 (configuration not stated),nt,nt,22.4µM,nt,nt
CCOc1ccc(NC(=O)CS(=O)CC(=O)NC2CCCc3ccccc32)cc1 (configuration not stated),i,i,6.3µM,i,i
COc1ccc(NC(=O)c2cc(CN3CCCC3)on2)cc1Cl,nt,i,nt,nt,nt
CCN1CC2CCCC3(C1)C(=O)NC1(CCCCC1)N=C23 (configuration not stated),i,i,32µM,i,i
CCCN(CCC)CCCNC(=O)c1sc2nc3n(c(=O)c2c1C)CCC3,nt,i,nt,nt,nt
COc1cccc(-n2nnc3c(=O)n(Cc4ccccc4F)cnc32)c1,i,i,?,i,5.62µM
O=C(C1CCCCC1)N(Cc1cccnc1)c1nc2ccc(F)cc2s1,nt,i,nt,nt,nt
Cc1ccc(C(=O)c2no[n+]([O-])c2C(=O)c2ccc(C)cc2)cc1,i,i,0.501µM,i,20µM
Cc1cc(C2=NNC(=NC3CC3)SC2)c(C)n1Cc1ccco1,i,?,20µM,i,i
CSc1cccc(NC(=O)CSc2nc3ccccc3o2)c1,i,i,?,-98,i
CC(=O)Oc1cccc(N2C(=O)c3ccc(C(=O)Nc4cccnc4)cc3C2=O)c1,nt,nt,18µM,nt,nt
COc1ccc(C(=O)/C=C/Nc2cccc(O)c2)cc1,i,i,11µM,i,?
CN(C(=O)CSc1nc2ccccc2n1CC(=O)N(C)C1CCCCC1)c1ccc(F)cc1,nt,i,nt,nt,nt
Cc1cccc(NC(=O)c2ccccc2Br)n1,i,i,?,i,25.1µM
C=CCOC(=O)c1[nH]c2c(c1C)C(=O)CC(c1cc(OC)c(OC)c(OC)c1)C2 (configuration not stated),i,?,?,i,i
CCn1ccc2cc(S(=O)(=O)N3CCCN(C(=O)NCCOC)CC3)ccc21,nt,i,nt,nt,nt
CC(=O)c1ccc[nH]1,i,i,i,nt,i
COCCn1c(SCC(=O)Nc2nnc(C)s2)nnc1-c1c[nH]c2ccccc12,i,i,i,i,i

# Screens: PubChem, National Center for Advancing Translational Sciences (NCATS)
